High-throughput results deposited in PubChem BioAssay by several laboratories.
ALR inh: human ALR oxidase inhibition via reduced H2O2; hit rate 3.8% among 290,000; P55789; purified ALR, DTT oxidation, H2O2 HRP-luminol luminescence; inhibition, % (no concentration beside the values); AID 485317;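 active = mean replicate inhibition above about 79%, with every replicate also reaching it, limit read from the data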
Target sequence (P55789 whole entry, looked up): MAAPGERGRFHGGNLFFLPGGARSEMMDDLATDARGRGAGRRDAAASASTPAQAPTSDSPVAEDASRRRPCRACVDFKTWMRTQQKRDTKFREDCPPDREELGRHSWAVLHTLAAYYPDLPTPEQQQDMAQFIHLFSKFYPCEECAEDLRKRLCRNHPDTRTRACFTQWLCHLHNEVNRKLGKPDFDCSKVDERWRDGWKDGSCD
Yeast superoxide: yeast age-related superoxide inhibition as caloric restriction mimetic | S. cerevisiae aged cells, superoxide DHE fluorescence; hits give low values | superoxide response (% of plate mean), % at 10 µM | AID 2690 | hit rate 0.18% among 330,000;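 active = superoxide response under a set limit, about three screen SD below normal, cut at about 65% in these data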;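 note: yeast aged for seven days with compound at 30 °C before DHE staining; 100% = average MFI of all compound-treated wells on the plate with controls excluded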
CendR NRP1 mod: modulators of CendR peptide binding to human neuropilin-1. O14786. FAM-RPARPAR peptide binding to NRP-1, fluorescence polarization. inhibition, % at 25 µM. hit rate 0.85% among 360,000;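 active = inhibition or corrected inhibition above about 18%, plus a signal ratio from 0.5 to 1.5, limit read from the data, passing the limit was not always enough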
PfM18AAP inh: PfM18AAP enzyme inhibition; recombinant PfM18AAP, H-Glu-NHMec fluorogenic cleavage; hit rate 1.2% among 290,000; AID 1822; inhibition, % at 7.35 µM;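 active = inhibition above the campaign mean inhibition over all tested compounds plus 3 SD, cut at about 28% in these data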;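 note: 0% = plate median of test compound wells and 100% = 2 mM ZnCl2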
A3G deaminase: inhibitors of human APOBEC3G DNA deaminase; Q9HC16; recombinant A3G, ssDNA deamination FAM/TAMRA fluorescence; inhibition, % at 20 µM; hit rate 0.28% among 330,000;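 active = inhibition of at least 40% at 20 µM, with no more than 30% in the related APOBEC3A deaminase screen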;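 note: plate controls were DMSO wells with A3G for no effect and wells lacking A3G enzyme for full effect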
A3A deaminase: human APOBEC3A DNA deaminase inhibition; P31941; recombinant A3A, FAM/TAMRA ssDNA deamination fluorescence; inhibition, % at 20 µM; hit rate 0.41% among 330,000; AID 493011;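 active = at least 40% inhibition at 20 µM here, with at most 30% in a related deaminase screen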;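 note: plate controls were A3A with DMSO for no effect and wells lacking A3A enzyme for full effect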
Target sequence (P31941 whole entry, looked up): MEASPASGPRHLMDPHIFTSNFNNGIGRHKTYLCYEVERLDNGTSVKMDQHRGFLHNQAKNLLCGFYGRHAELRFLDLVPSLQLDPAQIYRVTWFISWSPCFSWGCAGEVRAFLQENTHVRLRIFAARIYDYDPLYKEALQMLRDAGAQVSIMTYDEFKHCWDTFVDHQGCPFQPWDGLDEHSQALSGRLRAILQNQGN
* marks the source's active call; other numbers are inactive results; ? = inconclusive; nt = not tested or not shown. In the library only some 5.2% were active in any assay of this set; here they are far more common.

SMILES	ALR inh	Yeast superoxide	CendR NRP1 mod	PfM18AAP inh	A3G deaminase	A3A deaminase
COc1ccc(-c2nc(CS(=O)CC(=O)NCCCN3CC(C)CC(C)C3)c(C)o2)cc1OC (stereo not drawn)	98.3*	98.9	2.5	-5.0	-6.0	-3.9
O=C(N/N=C/c1ccc2c(c1)OCO2)c1cc(-c2ccccc2)nc2ccccc12	-2.4	115.3	26.2*	4.7	-4.7	-1.5
Cc1ncsc1CCC(=O)N1CCCC(Nc2ccc(C(C)C)cc2)C1 (stereo not drawn)	85.9*	110.8	13.1	-2.7	-0.5	-1.8
O=C(Nc1nc2ccc(SC(F)F)cc2s1)c1ccc(NS(=O)(=O)c2ccc(F)c(F)c2)cc1	98.6*	119.6	-0.6	-1.0	-5.3	-4.7
CSc1nc2ccc(NS(=O)(=O)c3ccc(Br)s3)cc2s1	nt	115.7	-3.5	-1.9	-4.5	-0.4
CC(=O)NCCc1csc(-c2ccccc2)n1	-4.0	115.7	-1.7	2.3	-11.1	-5.6
O=c1oc2ccccc2cc1-c1csc(NN=C2CCCCC2)n1	86.8*	89.9	-16.3	12.8	-7.7	-3.0
CC(C)CCc1c(O)nc(SCC(=O)N2CCCCCC2)[nH]c1=O	87.5*	97.0	0.1	4.4	-5.6	-5.4
Cc1noc(C)c1COC(=O)CCN1c2ccccc2Sc2ccccc21	92.7*	104.2	-3.3	3.5	-2.5	-3.0
C[C@H]1NC(=O)[C@@]2(C)[C@@H](c3ccccc3)[C@H]3COc4ccccc4[C@@H]3N2C1=O	-1.4	78.8	25.4*	nt	-7.0	-0.6
COCCNC(=O)c1onc(CSc2ccc(C)c(C)c2)c1C(=O)O	90.4*	93.8	-5.4	-7.6	4.1	2.1
Cc1ccn2c(NC3CCCCC3)c(C(C)C)nc2c1	99.1*	95.5	8.3	-0.6	-2.4	-2.1
Cc1ccc(-c2c(C(=O)N/N=C/c3c[nH]c4ccccc34)nnn2-c2nonc2N)cc1	13.2	94.8	-1.0	-5.5	-2.8	2.3
CCOC(=O)c1c(SCC(=O)Nc2nc(C)cs2)nc(=O)[nH]c1C	98.7*	81.7	2.0	-8.3	-2.5	-2.8
CC(=O)Nc1ccc(SCC(=O)NCC2(N3CCCCC3)CCCCC2)cc1	98.9*	109.7	7.5	nt	-8.9	-3.1
Cc1ccc(NC(=O)CSCC(=O)O)cc1	97.8*	107.7	-5.9	1.9	-11.1	-5.9
CCOC(=O)N1CCN(C(=O)CCn2c(=S)[nH]c3cc(OCC)c(OCC)cc3c2=O)CC1	-1.2	117.8	nt	8.6	-2.3	-0.5
CC(C)(C)OC(=O)C[C@@H]1C/C=C\C[C@@H](CC(=O)N[C@H](CO)Cc2ccccc2)C(=O)N2CCC[C@@H]2COC1=O	4.8	104.1	2.9	nt	-6.5	-1.3
N#CCC(=O)N/N=C/c1cn(Cc2cccc3ccccc23)c2ccccc12	-2.9	93.7	-13.7	-1.2	-5.8	-3.5
COC(=O)c1ccc(CSc2nnc(SCc3ccc(C(=O)OC)o3)s2)o1	?	109.6	4.0	-13.5	7.1	4.4
O=C(CCn1cnnn1)N1CCCC(Nc2ccc(F)cc2)C1 (stereo not drawn)	98.3*	100.0	-9.1	8.0	0.3	-3.5
Nc1ccc2oc(-c3cccs3)nc2c1	98.2*	87.7	3.0	1.1	0.3	-0.4
COc1cc(C=C2CN(C)C(=O)C2=O)ccc1O	nt	nt	-33.0	nt	nt	nt
COc1ccc(-c2nc(CS(=O)(=O)CC(=O)NC3CCC(C)CC3)c(C)o2)cc1 (stereo not drawn)	98.5*	110.2	3.5	-4.1	4.4	-0.5
COc1ccc(C(=O)CSc2n[nH]c(C)n2)cc1[N+](=O)[O-]	82.3*	100.9	-8.5	11.9	-5.7	-0.5
SMILES	ALR inh	Yeast superoxide	CendR NRP1 mod	PfM18AAP inh	A3G deaminase	A3A deaminase
CSC1=NC(C(Cl)(Cl)Cl)N=C(c2ccccc2)N1 (stereo not drawn)	nt	98.1	-3.7	-5.9	-8.0	-0.2
CCCc1nnc(SCc2ccc(C(=O)OC)o2)n1N	-11.5	98.3	-8.4	-1.4	-2.1	0.4
Cc1csc(NC(=O)CSC2=NCCS2)n1	99.2*	91.7	9.4	-5.4	2.6	0.7
Cc1ccc(-c2nc(CS(=O)(=O)CC(=O)NCCCN3CCOCC3)c(C)o2)cc1	-10.3	86.5	6.3	-2.6	-3.4	-3.6
Cc1ccc(S(=O)(=O)N(C)c2ccc(OCC(=O)Nc3nc(-c4ccccc4)cs3)cc2)cc1	-1.2	107.6	-18.7	-8.6	-6.7	2.6
COc1ccc(CNC(=O)CS(=O)(=O)Cc2nc(-c3ccc(OC)cc3)oc2C)cc1	-7.8	82.1	8.9	-5.6	-5.0	-2.3
Cc1ccccc1Cn1cnc2ccccc21	-24.5	97.0	-5.1	-4.9	-7.0	2.7
Cc1cccc(NC(=O)CSc2c3c(nc4ccccc24)CCC3)n1	98.6*	88.0	-4.6	-1.2	3.0	4.7
